Shn3 3UTR inh: inhibitors of Schnurri-3 3'UTR reporter in osteoblasts | Clone20 osteoblast Shn3 3'UTR firefly luciferase, 24 h | inhibition, % at 12.5 µM | 0.52% of 360,000 active | AID 588674;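 active means mean inhibition of at least 75% with every replicate also reaching 75%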;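 further: 0% = median of neutral control wells and 100% = pilot-screen positive control compound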
KKLEB cytotox: counter-screen for CF NF-kB inhibitors: cytotoxicity; activity change (cytotoxicity), % at 5 µM; AID 602141; KKLEB CF airway cells viability, ATPlite luminescence, overnight; hits give low values; cells stimulated with P. aeruginosa culture filtrate; 0.36% of 360,000 active;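 active means corrected activity change at or below -50% at 5 µM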
TRPM1 prom inh: MITF TRPM1 promoter inhibition in SK-MEL-5 cells | 0.83% of 330,000 active | SK-MEL-5 TRPM1 promoter luciferase, 24 h | inhibition, % at 12.5 µM | AID 488899;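 active means mean inhibition across replicates of 60% or more, whatever share of single replicates reaches that level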
Peg3 prom inh: Peg3 promoter activity inhibition; 1.7% of 360,000 active; HeLa PEG-Prom luciferase reporter, luminescence, overnight; inhibition, % at 20 µM;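 active means inhibition of at least 50% at 20 µM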
CF NFkB inh: cystic fibrosis NF-kB activation inhibition. KKLEB NF-kB-GFP reporter, PAF-induced, GFP fluorescence overnight. inhibition, % at 5 µM. 0.86% of 360,000 active. AID 588850;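 active means at least 50% inhibition at 5 µM, scaled per plate between neutral and stimulator controls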;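 further: PAF is a Pseudomonas aeruginosa culture filtrate used as stimulus; plate controls were PAF-stimulated DMSO wells for no effect and unstimulated DMSO wells for full effect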
EBV LMP1 NFkB: Epstein-Barr LMP1 NF-kappaB reporter inhibition. LMP1-induced NF-kappaB luciferase reporter cells, luminescence. inhibition, % at 12.5 µM. 0.69% of 350,000 active; in the data active means inhibition above about 41%;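 further: 0% = neutral control wells and 100% = reference inhibitor control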
* = called active by the depositor; . = not tested or not shown; ! = a repeat was not active. Sampled rows, rich in hits. Any-hit rate of the full collection: about 2.9%.

SMILES	Shn3 3UTR inh	KKLEB cytotox	TRPM1 prom inh	Peg3 prom inh	CF NFkB inh	EBV LMP1 NFkB
CN(C)c1ccc(C=c2c3ccccc3n3c2c2c([n+]3C)CCCC2)cc1	90.9*	7.0	98.2*	101.9*	-138.9	42.5*
CCOC(=O)C1CCN(S(=O)(=O)c2c(Cl)ccc3nonc23)CC1	96.1*	-44.2	93.5*	111.7*	89.7*	22.7
COc1ccc(CN(C)CC(O)COC(c2ccc(OC)cc2)c2ccc(OC)cc2)cc1 (centres undefined)	1.9	-8.1	-17.5	37.9	14.1	-6.4
O=C(Nc1cnc2ccccn2c1=O)c1ccc(Cl)cc1Cl	15.8	-1.0	33.5	45.7	-7.4	43.5*
CN=c1scc(-c2ccco2)n1/N=C/c1ccc(O)c(O)c1	90.1*	-5.7	1.5	-136.0	-6.3	-55.0
Cc1ccccc1NC(=O)Cc1nc(COC(=O)Cc2cccc(C(F)(F)F)c2)cs1	16.8	-5.5	.	-3.5	9.7	1.5
Cc1cc(C(=O)N/N=C/c2ccc(Cl)c([N+](=O)[O-])c2)c(C)n1-c1ccc(F)cc1	11.0	1.4	62.8*	105.3*	1.0	3.3
CCOc1ccc(N(C(C)C(=O)N2CCCCCC2)S(C)(=O)=O)cc1 (centres undefined)	3.0	4.5	17.3	17.0	-8.6	70.9*
CSc1ccc(CN2CCC2(C)C(=O)NCc2cccc(C(F)(F)F)c2)cc1 (centres undefined)	5.8	-4.8	.	20.3	18.8	.
COc1cccc(CNC(=O)COC(=O)c2cc([N+](=O)[O-])ccc2N2CCCC2)c1	4.2	17.6	9.3	12.6	-28.8	71.3*
Cc1cc(C(=O)CCl)c(C)n1-c1ccon1	20.0	9.4	57.1	53.5*	58.2*	4.2
C=CC[N+](C)(C)C/C(Cl)=C(\Cl)c1ccccc1	22.0	-2.4	0.9	3.7	4.0	49.2*
Oc1[nH]c2ccccc2c1N=Nc1c(F)c(F)c(Cl)c(F)c1F	-20.5	3.0	.	-35.8	5.1	69.1*
COc1ccc(C(=O)Nn2c(SCC(=O)N3CCC(C)CC3)nc3ccccc3c2=O)cc1	30.8	0.7	42.5	68.0*	-7.7	69.9*
CC1(C(=O)Nc2cnc3ccccc3c2)CCN1CCc1ccccc1 (centres undefined)	16.2	-0.2	.	50.9*	17.0	.
COc1c(Cl)cc(Cl)cc1C(=O)Nc1ccc(C(=O)O)cc1	-10.5	5.0	5.2	4.8	-0.7	1.9
CCOc1ccc(N=Nc2ccc(O)c3ncccc23)cc1	89.9*	7.2	70.0*	22.2	-38.3	5.5
Cc1cc(NC(=O)COC(=O)[C@H](Cc2ccccc2)NC(=O)c2ccco2)no1	25.5	6.5	1.4	15.4	-15.1	1.9
O=C(Nc1ccc([N+](=O)[O-])cc1)Nc1ccc(N2CCOCC2)c2nonc12	22.7	-19.7	-5.5	62.2*	10.5	19.9
CN(c1ccc(F)cc1)S(=O)(=O)c1ccc(Cl)c(C(=O)NCC2(N3CCOCC3)CCCCC2)c1	16.8	9.6	6.4	-0.4	-28.3	16.5
COc1cc(C(=O)N/N=C/c2sccc2C)cc(OC)c1OC	21.9	-10.3	49.7	-8.0	51.7*	-2.3
CCc1nc2ccc(C(=O)NCCCN3CCCC3=O)cn2c1N(C)C(=O)C1CCCCC1	8.1	-7.9	.	-6.5	13.8	.
CN(Cc1cccc(C(F)(F)F)c1)C(=O)C1CCC(=O)N(CC2CCCCC2)C1 (centres undefined)	-21.2	-16.3	-0.6	-2.3	-1.9	-2.1
CC(=O)Nc1nc(-c2ccc3c(c2)CC(C)N3C(=O)C2CC2)c(C)s1 (centres undefined)	-108.3	12.0	-6.9	-38.2	-36.2	78.9*
Cc1ccnc(NC(=O)c2ccc(OCC3CCCO3)cc2)c1 (centres undefined)	-0.3	-45.2	22.4	33.4	2.7	45.2*
SMILES	Shn3 3UTR inh	KKLEB cytotox	TRPM1 prom inh	Peg3 prom inh	CF NFkB inh	EBV LMP1 NFkB
CCCCOc1ccc(C(O)C(CN2CCCCC2)c2ccccc2)cc1 (centres undefined)	35.6	-5.8	-6.4	-11.6	14.9	3.9
Cc1ccc([C@H]2C[C@@H](O)[C@H](n3cc(C4CC4)nn3)CN2C(=O)C2CCCCC2)cc1	-9.2	9.1	.	-1.1	-17.9	-1.6
NC(c1ccccc1)c1csc(NC(=O)Nc2ccc(OC(F)(F)F)cc2)n1 (centres undefined)	12.7	-7.4	.	105.1*	21.7	.
COc1ccc(C2c3ccc4ccccc4c3Oc3ncn(CCCO)c(=N)c32)cc1OC (centres undefined)	26.9	-24.0	-13.2	31.9	20.5	-29.2
COc1ccc(C(=O)Nn2c(SCC(=O)c3ccc(Cl)cc3)nc3ccccc3c2=O)cc1	15.3	-12.6	-2.4	-28.2	-9.5	48.1*
COc1cc(SC)ccc1C(=O)Nc1ccc(Cl)cn1	-14.3	-68.9*	58.6	28.1	-17.2	67.9*
O=C(c1ccc(Cl)cc1)c1c[nH]c(C(=O)C(Cl)(Cl)Cl)c1	-19.8	2.1	-8.8	58.4*	-3.2	-7.1
CCC(=O)N1N=C(c2cccs2)CC1c1ccc(C)cc1 (centres undefined)	-91.4	-0.4	-6.0	-6.8	-5.5	4.3
Cc1ccc(P(=O)(CSC(=N)N)c2ccc(C)cc2)cc1	-12.4	21.3	7.0	-28.5	19.0	-19.4
COc1ccc(COC(=O)c2cc([N+](=O)[O-])ccc2N2CCOCC2)cc1F	31.0	-23.0	66.1*	-4.9	54.7*	1.3
C=CCN1C(=O)C(=Cc2ccc3c(c2)CCC3)SC1=S	12.6	-0.8	.	-102.5	-1.9	-2.8
CCOc1ccccc1NS(=O)(=O)c1ccc(-c2cnc(C3CC3)o2)cc1	38.8	22.0	56.4	3.4	48.3	2.6
CN1CCN(CCCNC(=O)c2ccc(/C=C3\Sc4ccccc4N(Cc4ccc(F)cc4)C3=O)cc2)CC1	11.1	-14.2	21.9	104.2*	-3.6	8.0
COc1ccc(CNC(=O)C2(C)Cc3c(-c4cccc(NC(C)=O)c4)ccnc3O2)cc1OC (centres undefined)	6.8	-2.9	.	6.1	-6.7	.
CN(Cc1ccccc1)C(=O)c1ccc(NC(=O)Cc2cccc(NC(=O)C3CCCN(C(=O)C4CCC4)C3)c2)cc1 (centres undefined)	-2.5	7.5	-14.7	-14.5	-32.3	-5.9
Cc1cc(OC(C)C(=O)NC2CC(C)(C)NC(C)(C)C2)c2c(C)c(C)c(=O)oc2c1 (centres undefined)	-10.7	3.8	.	-19.1	-41.6	2.7
CS(=O)(=O)c1nc([N+](=O)[O-])nn1CCCc1ccccc1	-10.4	-43.8	-0.7	59.5*	90.2*	-2.0
Cn1cc(-c2csc(C(O)c3ccc(F)cc3)n2)cn1 (centres undefined)	-19.8	-3.4	.	-9.5	5.9	.
Cn1ccn(CCCCCCn2ccn(C)c2=S)c1=S	-26.7	-8.6	.	-2.3	-24.1	1.0
